The values that follow come from the supplement of paper PMC12632987.

T1: USP38, Q8NB14
T1 chain: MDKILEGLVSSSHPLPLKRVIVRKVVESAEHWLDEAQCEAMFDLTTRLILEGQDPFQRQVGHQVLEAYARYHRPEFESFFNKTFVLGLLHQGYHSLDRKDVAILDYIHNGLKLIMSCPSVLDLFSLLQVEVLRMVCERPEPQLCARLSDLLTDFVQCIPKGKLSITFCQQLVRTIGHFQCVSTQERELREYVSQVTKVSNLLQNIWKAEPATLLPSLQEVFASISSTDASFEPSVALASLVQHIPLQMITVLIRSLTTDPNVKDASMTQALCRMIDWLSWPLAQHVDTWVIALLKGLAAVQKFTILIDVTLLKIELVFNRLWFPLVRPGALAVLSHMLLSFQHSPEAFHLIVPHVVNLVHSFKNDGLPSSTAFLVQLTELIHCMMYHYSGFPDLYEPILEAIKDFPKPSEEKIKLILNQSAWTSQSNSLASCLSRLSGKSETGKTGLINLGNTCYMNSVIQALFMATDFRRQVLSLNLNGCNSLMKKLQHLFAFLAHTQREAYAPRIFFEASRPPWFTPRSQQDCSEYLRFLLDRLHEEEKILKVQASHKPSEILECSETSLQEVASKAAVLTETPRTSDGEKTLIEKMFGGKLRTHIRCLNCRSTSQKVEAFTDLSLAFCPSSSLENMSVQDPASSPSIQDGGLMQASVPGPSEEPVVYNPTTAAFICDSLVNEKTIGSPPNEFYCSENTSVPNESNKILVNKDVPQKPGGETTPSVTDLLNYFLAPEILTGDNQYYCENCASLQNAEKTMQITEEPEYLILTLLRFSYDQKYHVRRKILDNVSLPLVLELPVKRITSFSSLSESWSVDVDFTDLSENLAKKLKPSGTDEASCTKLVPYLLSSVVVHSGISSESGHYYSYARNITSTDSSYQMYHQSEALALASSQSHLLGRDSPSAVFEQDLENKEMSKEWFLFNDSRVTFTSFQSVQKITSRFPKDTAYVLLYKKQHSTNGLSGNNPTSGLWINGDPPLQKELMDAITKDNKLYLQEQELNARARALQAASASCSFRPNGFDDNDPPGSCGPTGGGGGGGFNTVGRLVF

B1: usp_38_diff_out_18_28_419 (protein)
chain: MLEERQKKIEKLQKEADELIDKYTEAAEKGFLKYHEDPSAEEVLEAIKELSDHVGAAAAAVNEMKENIENEEKFEEELKKFKEHKKKALEALEKLKKLLA
B2: usp_38_diff_out_18_28_414 (protein)
chain: MLEENKKKIEEMKKEADELIDKANEVMTQGYLAYADDPSNEELLKAIRELGDAVGAAAAAVREARENIENPEKVEKEKKKFEEAKKAAEEKIEEVKKLIA
B3: usp_38_diff_out_18_28_430 (protein)
chain: AEEEIKAKIEAAEKEMDKLIDEYVKVAEEAFLKLDESDKGEELEEAINKMADALGKAAAAVNEMRRNRDDPAAVEAELEKFKKAKKEAEEYIKKIKELLK
B4: usp_38_diff_out_18_28_429 (protein)
chain: SMEEIKKKIEEAEKEADALIDEANEVATQGFLAYHENPEKTELLEAVNELWDALGKAAQAVNDMRENKNNPEKVEKELKKFKEAAKAAKEKIAKIKELIA
B5: usp_38_diff_out_18_28_426 (protein)
chain: MLEENKKKIEKAKEEADKLIDEANKVATEGFLKYSENPENEELLKKINELWDAVGKAAQAVNDMRENIEDEEAVEKNLKKFEEAKKEAEKLIEELKKLIE
B6: usp_38_diff_out_18_28_415 (protein)
chain: MLEENRKKIEEAKKEADELIDKANKVATEGFLKYSEDPSNEELLKAVNELLDYVGKAAAAVVEMRENINDPEAVEEQLKKFKEAKEKAEKAIEEVKKLIA
B7: usp_38_diff_out_18_28_420 (protein)
chain: MKEERLKKLEELEKRADALIDEYNELATKGFLKYHDDPSATEVLEAVNKLSDAVGAAAAAVNAMKENIDNEEAFEAEYKKFEEEEAKAKEYAEELKKLIA
B8: usp_38_diff_out_18_28_424 (protein)
chain: MAAEIQARIDAAKARADALIDEVEKVSTEAFLKYSEDPSMEELLEADRKLWDAAGTAAAAVRAMREHRDDPAAVDAELAVFEKAAAEAEKLIKEIKELIK
B9: usp_38_diff_out_18_28_425 (protein)
chain: MREEVERRIAELEARADALIDRAEEVSTKAFLAYSEDPSSEELLKKNDELWDAVGAAAAAVREMRENRDDPEAVAREEERFREAAARAEALIKEIEKLIK
B10: usp_38_diff_out_18_28_416 (protein)
chain: MMKEIEEKIEKLEKEADELIDKATEAMTKGFLKINEDPNSEELIEAINKLSDAVGKAAHAVNLARRNKNNPEAVEKYEKEFEKAKKEAEKELKKLEELIK
B11: usp_38_diff_out_18_28_422 (protein)
chain: SLAERRALIEELKKEADELIDEYTELATEAFLAYHENPDAEELLAAADALSDAVGAAAAAVREMREHLEDEAKVEAYTKEFKAQKKEAKEKAKELKKLLA
B12: usp_38_diff_out_18_28_421 (protein)
chain: MREERRKRIEELEKEADELIDEYEKLAREAFLYYHENPEAEEVLEAARRLGDAVGKAAAAVNEMKENIDDEEKFEEYEEEFKRYKAEAKEYAEELKKLLA
B13: usp_38_diff_out_18_28_417 (protein)
chain: MLEERRERLKEMEKEADELIDKYNEAATKGFLYYHEHPEAEEVLEAVDKLSDAVGAAAAAVNEMRENIEDEEAFKKEEEKFKEYKKEAEKYLEELEKLIA
B14: usp_38_diff_out_18_28_413 (protein)
chain: MREENRKRIEEMEKKADELIDEANEVATEGYLKYADDPSNEELLKAIRELMDAVGEAAAAVREARENIDDPEKVEEEEKRFEEAYEKAKKKIKEVKELIK
B15: usp_38_diff_out_18_28_428 (protein)
chain: SQEEIQKLIEENRKKTDELIDEANKVATEAYLAYHDNPEATELLEAVDKLWDALGKAAQAVNEMRENRDDPEKVKKEAAKFEEAAKKAEEYIKKIKELIA
B16: usp_38_diff_out_18_28_427 (protein)
chain: ALAANQATIEKARAEADKLIDESNKILTEAYLAYHEDPSSKELLEAAKKLSDALGKAAQAVNDMRAHRHDAAAVAKHAKEFEKAAKEAKKAIEEIKKLLK

In the experiment the target is T1, USP38, Q8NB14. Put plainly: median log2 fold change of GCK-ALFA target abundance (FLAG IP / Myc IP barcode read proportion) (log2 ratio); each designed protein is fused to an ALFA-tag nanobody in HEK293 cells to bring the named protein to FLAG-tagged glucokinase (GCK); Myc marks an untargeted standard; higher = target protein stabilised (more abundant). Particulars: target protein: 3xFLAG-MCP-GCK-ALFA reporter; HEK293 landing pad (RPLP). In short, it runs like this:
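The readout is target abundance, the per-binder median log2 ratio of FLAG to Myc barcode read proportions. It came from HEK293 landing-pad cells carrying a recombined ALFA-nanobody-fused binder library, induced with 2 μg mL^−1 doxycycline and transfected with a plasmid for a FLAG-tagged target and a Myc-tagged standard. After 48 h, lysates were immunoprecipitated with anti-FLAG and anti-Myc, and circular RNA barcodes were reverse transcribed, amplified and sequenced. Each barcode needed a proportion of at least 10^−7 in both replicates and each binder at least 3 barcodes per replicate, a pseudocount of 10^−6 was added, and the replicates were pooled.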
With B1, the “median log2 fold change” value stood at 0.0382.
In the case of B2 it was 0.143.
With B3, the “median log2 fold change” value was -0.244.
In the case of B4 it was -0.434; in that of B5, 0.0382; in that of B6, 0.333.
For B7 the value was 0.326.
For B8 the value was 0.0788; for B9, -0.0591; for B10, -0.28.
As for B11, the “median log2 fold change” value was -0.0738.
In the case of B12 it was -0.848; in that of B13, -0.307.
In the case of B14 it was -0.0716; in that of B15, 0.0104.
For B16 the value was -0.128.
